This passage reports growth results from PubChem BioAssay (NCI).

This is part of a sample that, as a whole, favours compounds with a hit. Of some 83,000 tested, about 20% had one in any assay.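 Step 1: grow cells in 96-well plates. Step 2: add test compound at a single concentration. Step 3: incubate 48 h. Step 4: record percent growth.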 A number with no mark means an inactive call. Activity calls are given as the source filed them.

The experiment relates to COLO 205 colon. Kind of experiment: NCI-60 one-dose screen, 48 h (100 = growth as untreated, 0 = no growth, -100 = all killed). The settings on record: 10 µM unless noted. As to the method: Cells are grown in 96 well plates and exposed to the test compound for 48 hours. Compounds are tested at a single concentration, which is 10^-5 M for most compounds. The reported endpoint is percent growth (GI% or GIPRCNT), where numbers from 0 - 100% represent growth inhibition, and numbers from -100% - 0 represent cell death. For example, a value of 40 represents 60% growth inhibition. A value of 0 means no net growth occurred over the course of the experiment. A value of -40 indicates 40% of cells at the beginning of the experiment died by the end of the experiment. A value of -100 means all cells are dead at the end of the experiment.
NCI-60 Human Tumor Cell Lines Screen was performed using the standard one-dose NCI protocol, which is described in more detail at https://dtp.cancer.gov/discovery_development/nci-60/default.htm.
Compounds with GIPRCNT values below 10 were considered active. Activity score was based on GIPRCNT using the following formula: […]
Score is 0 for GIPRCNT values of 100 or above, 50 for GIPRCNT values of 0, and 100 for GIPRCNT values of -100.
Regarding `C#CCn1cc(C=C2C(=O)NC(=O)NC2=O)c2cc(Cl)ccc21`, the growth is 123%. As for `CCOc1ccccc1CN1CCc2nc3cc(C(C)(C)C)[nH]n3c(=O)c2C1`, the growth was 112%. In the case of `O=c1oc2ccc(Cl)cc2c(=O)n1-c1cc(C(F)(F)F)cc(C(F)(F)F)c1` it was -74.8% (active); in that of `O=C(c1ccccc1)N(C(=S)NCCc1ccc(Cl)cc1)c1ccc(Cl)cc1`, 61.6%. As for `N#C/C(=C\c1c(-c2ccccc2)[nH]c2ccccc12)C(=O)c1ccccc1`, the figure is 25.6%. As for `Cc1ccc(F)cc1NC(=O)c1cc(Cl)ccc1Nc1ccccc1`, the figure is 16%; as for `COc1ccccc1N1C(=N)S/C(=C\c2ccc(OCc3ccccc3F)cc2)C1=O`, 112%.

Turning to `c1ccc2c(c1)oc1cc3sccc3nc12`, the growth is 109%. In the case of `CN1C(=O)N(C)C2Nn3c(s/c(=C4\C(=O)N(CCc5ccccc5)c5ccccc54)c3=O)=NC21` (stereo not given) it was 60.1%; in that of `S=C1CCCC(=S)N1`, 115%; in that of `CC(=O)Nc1nc2c(s1)CCc1c-2cn(S(=O)(=O)c2ccccc2)c1-c1ccccc1`, 75.3%. In the case of `Fc1cccc(COc2ccc(Nc3ncnc4onc(-c5ccccc5)c34)cc2)c1` it was 8.73% (active); in that of `O=C(Nc1nc2c(s1)CCc1c-2c(Br)n(Cc2ccccc2)c1Br)c1ccccc1`, 72.7%.

Consider `COc1cc(C#N)cc2[nH]c(=O)oc12`, for which the growth is 105%. In the case of `CN(C)CCCNCc1ccc(-c2ccc(F)c(Cl)c2)o1` it was -90% (active). As for `NCCNc1nc2ccc(F)cc2c2c(=O)c3cc(F)ccc3sc12`, the figure is -52.2% (active); as for `CCCCNc1nc(NC(C)(C)C)nc(NC(C)(C)C)n1`, 63.5%. As to `CCOc1ccc(Nc2ccnc3cc(Cl)ccc23)cc1`, the growth was -91.1% (active). Regarding `CCOC(=O)c1sc(-c2ccc(OS(=O)(=O)c3ccccc3[N+](=O)[O-])c(C=O)c2)nc1C`, the growth is 117%.

In the case of `COc1cc(C=C2C(=O)N(C)C(=O)N(C)C2=O)cc(CN2CCCCC2)c1O`, the growth is 111%. Regarding `COC(=O)[C@H](NC(=O)C1(C)CCC[C@]2(C)[C@H]3C[C@H]4C(C(C)C)=C[C@]3(CC[C@@H]12)[C@@H]1C(=O)CCC(=O)[C@@H]14)C(C)C` (stereo not given in full), the growth was 110%. On to `Cc1cc2c(c(C)c1Cl)C(=O)/C(=C/c1ccco1)O2`, for which the growth is 113%.

For `COc1cccc(C2=NN3C(C2)c2ccccc2OC3c2ccc(/C=C3\SC(=O)NC3=O)cc2)c1` (stereo not given), the growth is 119%. In the case of `COc1ccc(CN2CCCC(C(=O)c3ccc(C(F)(F)F)cc3)C2)c(O)c1` (stereo not given), the growth is -23.1% (active). As for `CC/C(=C(\CC)c1ccc(OCC[N+](C)(C)C)cc1)c1ccc(OC)cc1`, the figure is 6.92% (active); as for `Cc1nc(Nc2cn[nH]c2C(=O)Nc2ccc(CN3CCN(C)CC3)cc2)c2ccsc2n1`, 94.1%; as for `CCN1C(=O)N(CC)C2C1NN=c1s/c(=C3\C(=O)N(CC(C)(C)C)c4ccccc43)c(=O)n12` (stereo not given), -38.1% (active). As for `O=C(Nc1ccccc1O)c1ccc(Oc2cccc(C(=O)Nc3ccccc3O)c2)cc1`, the figure is 93.4%.

With `CCN1CCN(C(=S)SCC(=O)Nc2nc3ccc(C)cc3s2)CC1`, the growth was 103%.

For `O=CCCCC(O)C=O` (stereo not given), the growth is 100%.

Take `CCOC(=O)c1c2c(n3cccc(Cl)c13)C(=O)c1ncccc1C2=O`: the growth is 73.5%.

Turning to `Cn1c(=O)n(C)c2cc(CNCCNc3ccnc4cc(Cl)ccc34)ccc21`, the growth is 55.1%. Consider `O=c1cc(-c2ccccc2)oc2cc(OCc3cn(Cc4ccc(F)cc4)nn3)cc(OCc3cn(Cc4ccc(F)cc4)nn3)c12`, for which the growth was 68.4%. Consider `O=C1c2cc(Cl)ccc2Oc2cc([N+](=O)[O-])ccc2N1c1ccc(F)cc1F`, for which the growth is 96.5%.

On to `O=c1cc(NC2CCN(CCCc3ccccc3)CC2)c2cc(Cl)ccc2o1`, for which the growth was -98.4% (active). As for `CCOC(=O)c1c(Cl)c2c(n1Cc1ccccc1)-c1oncc1CCC2`, the figure is 56.9%; as for `O=S1(=O)N(Cc2ccccc2)[C@@H](Cc2ccccc2)C2O[C@H]2[C@H](Cc2ccccc2)N1Cc1ccccc1` (stereo not given in full), 61.8%. In the case of `COc1c(B(O)O)cccc1-c1nc2ccc3n[nH]c(F)c3c2c2c1CCCC2` it was 93.2%.

For the molecule `CCOC(=O)CSc1c(-c2ccccc2)c2cc(Cl)ccc2[nH]c1=O`, the growth was 110%. As for `Oc1c(CN2CCN(c3ccccc3F)CC2)cc(Br)c2cccnc12`, the figure is -8.74% (active).
